{
  "source": "ChEMBL document CHEMBL3988442",
  "about": "“University of Dundee, Small-Polar-MMV Screening Library” (2021)",
  "data": [
    {"target": "AMP-activated protein kinase, AMPK (Homo sapiens) (UniProt P54646+O43741+P54619+Q9UGJ0+Q9Y478+Q13131+Q9UGI9)", "assay": "AMP-dependent Kinase enzyme assay. An in vitro enzyme assay that detects ADP turnover that is directly proportional to AMPK activity. This uses naive AMPK that is activated during the assay with MK-8722", "type": "functional", "design": "scale not given: direction of the effect not stated beside the values", "conditions": "30 µM", "units": {"Percent Effect": "%"}, "values": [
      {"smiles": "CCC(C)(CC(=O)OC)NCc1cc(C)on1", "note": "(stereo not given)", "Percent Effect": -1.46},
      {"smiles": "CN1CCCN(c2ccc(F)cc2CNC(=O)c2ccsc2)CC1", "Percent Effect": 5.4},
      {"smiles": "Cc1cc(N2CCC(O)(C(=O)O)CC2)nc2ccccc12", "Percent Effect": 3.47},
      {"smiles": "CCC1(CC)CC(=O)N(CC(O)c2cc(F)ccc2F)C1=O", "note": "(stereo not given)", "Percent Effect": 11.8},
      {"smiles": "Cc1nc(CNC(=O)c2cc(COc3ccccc3F)[nH]n2)n[nH]1", "Percent Effect": 5.27},
      {"smiles": "CCCc1ccc(CN2CCC3(CCC(=O)N(CCO)C3)CC2)o1", "Percent Effect": 12.9},
      {"smiles": "Cc1ccc(CNC(=O)NCc2nccn2C)c(OC(C)(C)C)c1", "Percent Effect": 11.3},
      {"smiles": "COc1ccccc1CCN(C)C(C)c1nc(-c2cccnc2)no1", "note": "(stereo not given)", "Percent Effect": 1.66},
      {"smiles": "CC(NCc1cnc(N2CCOCC2)nc1)c1ccc(Cl)s1", "note": "(stereo not given)", "Percent Effect": 10.3},
      {"smiles": "Cc1noc(C(C)N2CCN(Cc3noc(C4CC4)n3)CC2)n1", "note": "(stereo not given)", "Percent Effect": 3.22},
      {"smiles": "CO[C@H]1C[C@@H](O)C12CCN(C(=O)NCc1ccco1)CC2", "Percent Effect": -2.57},
      {"smiles": "CCCOc1ccc2c(c1)OCC(CNC1CCc3ncnn3C1)=C2", "note": "(stereo not given)", "Percent Effect": 10.2},
      {"smiles": "NC(=O)COc1cccc(Cn2cccn2)c1", "Percent Effect": -6.59},
      {"smiles": "Cc1nn(C)c(C)c1-c1ccc(=O)n(C(C)C(=O)NC2CCCCC2)n1", "note": "(stereo not given)", "Percent Effect": 12.6},
      {"smiles": "CCC[C@H]1CN(C(=O)c2ccc3[nH]c(CO)nc3c2)C[C@@H]1N", "Percent Effect": 8.21},
      {"smiles": "Cn1c(CN2CC[C@](C)(O)C(C)(C)C2)cc2ccccc21", "Percent Effect": 12.4},
      {"smiles": "Cn1ccc(C(=O)N2CCCC2c2cc(CCO)[nH]n2)n1", "note": "(stereo not given)", "Percent Effect": 21.2},
      {"smiles": "COC(=O)c1ccc(CCn2cnc(C#N)n2)cc1", "Percent Effect": -2.56},
      {"smiles": "CC1COCCN1C(=O)Cc1cc(Cl)c2c(c1)OCCO2", "note": "(stereo not given)", "Percent Effect": 13.4},
      {"smiles": "CCn1cnnc1CNC(=O)N1CCOC(c2ccc(F)cc2)C1", "note": "(stereo not given)", "Percent Effect": -5.45},
      {"smiles": "CCSc1cc(C(=O)NC(C)c2cccc(N3CCOC3=O)c2)ccn1", "note": "(stereo not given)", "Percent Effect": 7.17},
      {"smiles": "O=C(CC1COCCN1)N1CCC(N2CCc3ccccc3C2)CC1", "note": "(stereo not given)", "Percent Effect": -4.72},
      {"smiles": "COc1ccccc1C(=O)NCCC(=O)Nc1c(C)nn(C)c1C", "Percent Effect": 9.26},
      {"smiles": "CC(C)NC(=O)CN(C)C(=O)c1csc(Cc2ccccc2F)n1", "Percent Effect": 5.04},
      {"smiles": "Cc1ccnc2c1NC(=O)CN2C(=O)CCc1ccccc1", "Percent Effect": -1.93},
      {"smiles": "CN1CCN(c2cccc(NC(=O)NCc3csc(N(C)C)n3)c2)C1=O", "Percent Effect": -16.7},
      {"smiles": "O=C(CC1CCCC1)NCCS(=O)(=O)N1CCN(c2ccccn2)CC1", "Percent Effect": -2.11},
      {"smiles": "COc1cc2c(cc1CNCc1cccnc1OC)OC(C)C2", "note": "(stereo not given)", "Percent Effect": 0.485},
      {"smiles": "O=C(c1cnn[nH]1)N(Cc1ccncc1)CC1CCCO1", "note": "(stereo not given)", "Percent Effect": -5.18},
      {"smiles": "CC(C(=O)N1CCCCC1)N1CCN(c2ncc(Cl)cn2)CC1", "note": "(stereo not given)", "Percent Effect": -3.64},
      {"smiles": "COC1CCN(c2ccc(F)cc2CN(C)C(C)C(N)=O)CC1", "note": "(stereo not given)", "Percent Effect": 8.56},
      {"smiles": "NC(=O)c1ccnc(N2CCCC(CO)(Cc3ccccc3)C2)c1", "note": "(stereo not given)", "Percent Effect": 11.6},
      {"smiles": "COc1cccc(CN2C[C@H]3CC[C@H]2C3)c1OCCN1CCOCC1", "Percent Effect": -4.89},
      {"smiles": "Cc1csc(CCNC(=O)N2CCC(n3cccc3)CC2)n1", "Percent Effect": -3.41},
      {"smiles": "CCOc1ccc2cc(C(=O)NCCNc3ccc(C)nn3)[nH]c2c1", "Percent Effect": 6.22},
      {"smiles": "CSCCC(NC(N)=O)C(=O)NCc1ccc(-n2cccn2)cc1", "note": "(stereo not given)", "Percent Effect": 0.578},
      {"smiles": "Cc1c(C(=O)N(C)C)cccc1N(C)S(C)(=O)=O", "Percent Effect": 11.2},
      {"smiles": "CC(C(N)=O)N1CCN(c2ncc(Br)cn2)CC1", "note": "(stereo not given)", "Percent Effect": -3.12},
      {"smiles": "CC(C)c1nn(C)cc1CNCc1ccnc(N(C)C)c1", "Percent Effect": -4.28},
      {"smiles": "NC(=O)c1ccnc(N2CCCC(CO)(Cc3ccc(F)cc3)C2)c1", "note": "(stereo not given)", "Percent Effect": 16.1}
    ]}
  ]
}
